Screening data as filed in PubChem BioAssay.
Ba/F3 V617F tox: reduced viability of JAK2V617F-dependent Ba/F3 cells, primary screen, JAK2V617F inhibitor project, cell-based, Ba/F3 EpoR-JAK2V617F, luminescence; ATP luminescence; inhibition, % at 5.6 µM; 220,000 compounds, 1.1% hits;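 active = inhibition above the campaign mean plus 3 SD over all tested compounds, cut at about 24% in these data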;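 note: cytokine-independent growth of Ba/F3 cells driven by EpoR plus mutant JAK2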
GPR7 antag: GPR7 receptor antagonists, primary screen, cell-based, fluorescence, single concentration; GPR7-expressing cells, fluorescence antagonist assay; Neuropeptides B/W receptor type 1 (Homo sapiens), P48145; 290,000 compounds, 1.1% hits; inhibition, % at 4.4 µM; in the data active = inhibition above about 16%, passing the limit was not always enough;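 note: cells stimulated with the agonist NPW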
Target sequence (P48145 whole entry, looked up): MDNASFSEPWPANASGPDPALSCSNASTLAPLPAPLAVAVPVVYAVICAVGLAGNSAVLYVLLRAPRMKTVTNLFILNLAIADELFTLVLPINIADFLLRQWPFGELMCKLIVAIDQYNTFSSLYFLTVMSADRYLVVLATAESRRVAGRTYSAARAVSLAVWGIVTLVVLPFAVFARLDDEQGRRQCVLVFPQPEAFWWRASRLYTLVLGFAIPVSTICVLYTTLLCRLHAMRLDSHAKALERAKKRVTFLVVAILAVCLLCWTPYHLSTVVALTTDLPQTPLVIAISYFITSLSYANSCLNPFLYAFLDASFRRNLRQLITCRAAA
BaF3 tox: parental Ba/F3 cell viability inhibition, counter-screen for JAK2V617F inhibitor project, murine pro-B, CellTiter-Glo luminescence; CellTiter-Glo ATP luminescence; inhibition, % at 5.6 µM; 220,000 compounds, 1.1% hits;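 active = inhibition above a per-campaign cutoff, the mean inhibition of all tested compounds plus 3 SD, cut at about 27% in these data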
IEC-6 tox: cytotoxicity in IEC-6 intestinal epithelial cells, primary screen, cytotoxicity control for KLF5 inhibitor project, cell-based, luminescence; AID 1825, 2009; IEC-6 cytotoxicity, luminescence viability; inhibition, % at 5 µM; 290,000 compounds, 0.78% hits
DNA FID counter: compounds displacing fluorescent DNA intercalator, primary screen, artefact control for HCV NS3 helicase inhibitor project, biochemical, FID fluorescence | DNA fluorescent intercalator displacement | inhibition, % at 7.9 µM | 290,000 compounds, 0.17% hits; in the data active = inhibition above about 37%;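 note: higher means more ethidium bromide displaced from hairpin DNA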
KLF5 inh: KLF5 expression inhibitors, primary screen, DLD-1 cells, luminescence; DLD-1 KLF5 promoter-luciferase reporter; inhibition, % at 5 µM; 290,000 compounds, 0.23% hits; AID 1700, 2009;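 active = inhibition above a per-plate limit of that plate's mean compound inhibition plus 3 SD, cut at about 60% in these data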;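 note: higher means less KLF5 promoter-driven luciferase light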
GPR7 antag conf: GPR7 receptor antagonists, confirmation, cell-based, fluorescence, single concentration | shares compounds with GPR7 antag | GPR7-expressing cells, calcium fluorescence antagonist mode | inhibition, % at 4.4 µM | 2,400 compounds, 52% hits | AID 1952, 2009; in the data active = inhibition above about 24%;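 note: stimulated with the GPR7 agonist NPW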
MCHR1 antagonist: MCHR1 antagonists in cells, counter-screen for GPR7 antagonist project, cell-based, fluorescence, human | shares compounds with GPR7 antag | MCHR1-expressing cells, fluorescence antagonist assay | inhibition, % at 4.4 µM | 2,400 compounds, 62% hits | AID 2148, 2009
Of the large screens only hits and unclear results are named; the others gave an inactive call (follow-up assays come after a bar, where shown). Sampled rows, rich in hits. Any-hit rate of the full collection: about 2.6%. Cut-off read from the data, not from the text of the source, unless noted: active = inhibition above about 22%; inactive = the rest.

O=C(NC1CCCc2ccccc21)c1cccc(S(=O)(=O)N2CCN(c3ccccc3)CC2)c1 (configuration not stated)	GPR7 antag 45 | GPR7 antag conf 62 | MCHR1 antagonist 43
Cc1nc2ccccc2n1CC(O)COCC1CC=CCC1 (configuration not stated)	none
O=C(NC1CCCCC1)NC1CCN(CC(=O)N2CCOCC2)CC1	none
COc1ccc(/C=C/C=N/NC(=O)COc2ccc(OC)cc2)cc1	none
O=C(Nc1cccc(Cl)c1)Nc1cccc(Cl)c1	GPR7 antag 21 | GPR7 antag conf 46 | MCHR1 antagonist 64
CC(=O)[C@@]1(O)[C@H](C)CC2C3CC=C4CC(OP(=O)(O)O)CC[C@]4(C)C3CC[C@@]21C (some centres not stated)	GPR7 antag 28.4 (no result: Ba/F3 V617F tox, BaF3 tox) | GPR7 antag conf inactive | MCHR1 antagonist inactive
O=C(CSc1nnc(-c2ccc(Cl)cc2)n1Cc1ccco1)c1cccs1	none
COc1ccc(NCC(=O)N/N=C2\CCc3ccccc32)cc1	none
O=C1C2CC=CCC2C(=O)N1c1ccc(NCCc2ccc(O)cc2)c([N+](=O)[O-])c1 (configuration not stated)	GPR7 antag 31 | GPR7 antag conf 28 | MCHR1 antagonist 55
CN(C)CCCN(C(=O)CCc1ccccc1)c1nc2ccc(F)cc2s1	none
COc1cc(C2c3sc(=O)[nH]c3SC3C4CCC(C4)C23)ccc1O (configuration not stated)	GPR7 antag 27 | GPR7 antag conf inactive | MCHR1 antagonist inactive
CCC(CC)C(=O)NCc1ccccc1OC	none
O=C(/C=C/c1ccc([N+](=O)[O-])cc1)NC1CC2CCC1C2 (configuration not stated)	none
Cc1cccc2sc(N(CCCN(C)C)C(=O)CCc3ccccc3)nc12	GPR7 antag 23 | GPR7 antag conf 61 | MCHR1 antagonist 56
CC(C)OC(=O)CN1CCN(S(=O)(=O)c2cc(Cl)ccc2Cl)CC1	GPR7 antag 27 | GPR7 antag conf inactive | MCHR1 antagonist inactive
CCC(CC)NC(=O)c1oc2ccccc2c1COc1ccccc1	GPR7 antag 22 | GPR7 antag conf 49 | MCHR1 antagonist 46
CCN(Cc1ccccc1)C(=O)COC(=O)c1cc(S(=O)(=O)Nc2c(C)n(C)n(-c3ccccc3)c2=O)ccc1C	none
O=C(c1ccc(F)cc1)C1CCN(C(=O)c2ccncc2)CC1	none
Cc1cc(-c2ccc(S(=O)(=O)N3CCN(c4cccc(C)c4C)CC3)s2)on1	GPR7 antag 29 (no result: Ba/F3 V617F tox, BaF3 tox) | GPR7 antag conf inactive | MCHR1 antagonist 40
CC(NC(=O)c1ccc(C#N)cc1)C1CC2CCC1C2 (configuration not stated)	GPR7 antag 23 (no result: Ba/F3 V617F tox, BaF3 tox) | GPR7 antag conf inactive | MCHR1 antagonist inactive
Cc1cccc2sc(N(CCCN(C)C)C(=O)c3ccc4ncsc4c3)nc12	GPR7 antag 26 (no result: Ba/F3 V617F tox, BaF3 tox) | GPR7 antag conf 39 | MCHR1 antagonist 29
O=C1c2ccccc2-n2c1nc1ccccc1c2=O	none
COc1ccccc1-c1nnc2sc(COc3ccc(F)cc3)nn12	GPR7 antag 42 | GPR7 antag conf inactive | MCHR1 antagonist 52
COCCN=C1N[C@@H](c2cccc(C(F)(F)F)c2)C(C(=O)OC)=C(C)N1Cc1ccccc1	none (no result: Ba/F3 V617F tox, GPR7 antag, BaF3 tox) | MCHR1 antagonist inactive
CCN(CC(=O)Nc1c(F)cccc1F)C(=O)c1cc(S(=O)(=O)N(CC)CC)ccc1N1CCCCC1	GPR7 antag 29 (no result: Ba/F3 V617F tox, BaF3 tox) | GPR7 antag conf 32 | MCHR1 antagonist 26
CCCc1nc2c(nnn2Cc2ccccc2)c(=O)[nH]1	none
Cc1c(C#N)c(O)n(CCO)c(=O)c1N=Nc1ccc2c(c1)COC2=O	none
CSc1ccccc1NC(=O)COc1ccccc1C	none
O=C1C2C3C=CC(C3)C2C(=O)N1c1ccc(-c2nc3ccccc3o2)cc1 (configuration not stated)	GPR7 antag 39.5 | GPR7 antag conf inactive | MCHR1 antagonist inactive
O=C(O)CCS(=O)(=O)c1cc(Br)cc2c1N(C(=O)C1CC1)CC2	none
CCOC(=O)Cn1c(=O)oc2cc(S(=O)(=O)NCCc3ccc(C)cc3)ccc21	none
O=C1C(NS(=O)(=O)c2ccc(Br)cc2)=C(N2CCCCC2)C(=O)c2ccccc21	none (no result: Ba/F3 V617F tox, BaF3 tox)
CS(=O)(=O)N(CC(=O)NCC1CCCO1)c1cccc([N+](=O)[O-])c1 (configuration not stated)	none
O=C(Nc1ccc(S(=O)(=O)N2CCCCC2)cc1)c1ccc(CN2CCOCC2)cc1	GPR7 antag 60 | GPR7 antag conf 62 | MCHR1 antagonist 83
CC(C)c1ccc(C(=O)Nc2nnc(S(=O)(=O)N3CCCCC3)s2)cc1	GPR7 antag 66.6 (no result: Ba/F3 V617F tox, BaF3 tox) | GPR7 antag conf inactive | MCHR1 antagonist 27.1
Cc1ncsc1CCOC(=O)c1cccc([N+](=O)[O-])c1	GPR7 antag 21.7 | GPR7 antag conf inactive | MCHR1 antagonist 34.1
COc1cc2ccccc2cc1C(=O)Nc1ccc(C)cn1	none (no result: Ba/F3 V617F tox, BaF3 tox)
O=S(=O)(NCc1cn2ccsc2n1)c1cccs1	GPR7 antag 27 | GPR7 antag conf inactive | MCHR1 antagonist inactive
CC(Sc1nnc2ccccn12)C(N)=O (configuration not stated)	GPR7 antag 25 | GPR7 antag conf inactive | MCHR1 antagonist inactive
NC(=O)C1CNc2ccccc2O1 (configuration not stated)	none
N=c1c(C(=O)NCc2ccc(F)cc2)cc2c(=O)n3ccccc3nc2n1CC1CCCO1 (configuration not stated)	GPR7 antag 22 | GPR7 antag conf 26 | MCHR1 antagonist inactive
CN(Cc1ccccc1)C(=O)c1oc(=O)c2ccccc2c1-c1ccccc1	none
N#Cc1nc(COc2ccc(F)cc2)oc1NCCCn1ccnc1	none
COc1ccccc1CC(=O)Nc1ccc2c(c1)C(=O)NC2=O	GPR7 antag 33 | GPR7 antag conf inactive | MCHR1 antagonist inactive
CCN(CC)S(=O)(=O)c1ccc(N2CCCC2)c(NC(=O)Cc2c(F)cccc2Cl)c1	GPR7 antag 31 (no result: Ba/F3 V617F tox, BaF3 tox) | GPR7 antag conf 44 | MCHR1 antagonist 41
O=C(CN1C2=NCCN2c2ccccc21)C12CC3CC(CC(C3)C1)C2	GPR7 antag 42.0 | GPR7 antag conf 40.3 | MCHR1 antagonist 31.6
COCCNC(=O)c1cc(-c2ccccn2)nc2ccc(S(=O)(=O)N3CCC(C)CC3)cc12	none (no result: Ba/F3 V617F tox, BaF3 tox)
